# PubChem BioAssay AID463173 (ICCB-Longwood Screening Facility, Harvard Medical School, 2010)
# Out of some 52,000 compounds screened, about 4,300 (8.3%) were called active. No stated cut-off is given here; in the data, active means survival mostly below about 52% (no sharp cut-off); inactive means mostly above about 56%. The full list was thinned out, with actives kept by preference.
# Tested on: DeltatarO mutant
# Assay: growth inhibition of S. aureus wild type versus tarO mutant, primary screen, teichoic acid synthesis inhibitors, RN4220, OD600 (AID 463173)
# Settings: OD600, 18 h, active compounds read low, screened at 18.75 µg/mL (by protocol)
row,SMILES,survival
1,CCN1CCN(C(c2cccc(OC)c2)c2c(O)cc(C)n(Cc3ccco3)c2=O)CC1 (stereo not drawn),120% (inactive)
2,CC1CCN(C(=O)c2cnn(-c3cccc(Cl)c3)c2C2CCN(C(=O)OC(C)(C)C)CC2)CC1,78% (inactive)
3,CCC(Nc1ccc(-c2nc(-c3cccnc3)no2)cc1[N+](=O)[O-])c1ccccc1 (stereo not drawn),64% (inactive)
4,COc1ccc(NC(=O)c2ccco2)cc1NC(=O)COc1cc(C)ccc1C(C)C,63% (inactive)
5,CCOc1cc(C(=O)Nc2ccc(-c3nnc4n3CCCCC4)cc2)cc(OCC)c1OCC,69% (inactive)
6,COc1ccc(Nc2nc3ccccc3nc2NS(=O)(=O)c2ccc(Cl)cc2)cc1OC,29% (active)
7,CN(c1ccc(C(=O)NCC2CCCO2)cc1)S(C)(=O)=O (stereo not drawn),74% (inactive)
8,Cc1ccc(Cl)cc1Nc1nn2c(=O)c3ccc(C(=O)N4CCCC(C)C4)cc3nc2s1 (stereo not drawn),73% (inactive)
9,CCc1cccc(C)c1NC(=O)C1CCN(c2nnc(C)c3c(C)n(-c4ccccc4)nc23)CC1,77% (inactive)
10,O=C(CN1C(=O)C(c2ccc(F)cc2)=NC12CCCCCC2)Nc1ccc(F)c(Cl)c1,40% (active)
11,CCCC12CN3CC(C)(CN(C1)C3c1cn(CC)c3ccccc13)C2=O (stereo not drawn),83% (inactive)
12,CCCOc1ccc(NC(=O)CC2C(=O)N(c3ccccc3)C(=O)N2Cc2ccc(F)cc2)cc1 (stereo not drawn),17% (active)
13,Cc1ccc2[nH]c3c(=O)n(CC(=O)N(C)c4cc(Cl)ccc4C)ncc3c2c1,89% (inactive)
14,Cc1cn2c(=O)c(S(=O)(=O)NCc3ccc(F)cc3)c(C)nc2s1,88% (inactive)
15,CCCOC(=O)c1c(C)oc2c1cc(NS(=O)(=O)c1ccc(OCC)cc1)c1ccccc12,56% (active)
16,COc1ccc(Cn2c(C(=O)O)c(CNC3CCC(C)CC3)c3ccc(C)cc32)cc1 (stereo not drawn),115% (inactive)
17,CC1CCCCN1c1nc(-c2ccc(C(C)(C)C)cc2)nc2ccccc12 (stereo not drawn),3% (active)
18,O=C(COc1cccc(-n2cnnn2)c1)NC1CCCCC1,83% (inactive)
19,COc1cccc(CN2C(=O)N(c3ccc(C)cc3)C(=O)C2CC(=O)Nc2cc(OC)cc(OC)c2)c1 (stereo not drawn),144% (inactive)
20,CCCCNC(=O)CSc1nc2ccccc2nc1Cc1ccc(C)cc1,87% (inactive)

row,SMILES,survival
1,CCN(CC)CCNC(=O)c1cn(CC)c2ccc(S(=O)(=O)N(C)C3CCCCC3)cc2c1=O,107% (inactive)
2,COC(=O)c1c(SC)nc2ccccc2c1OCc1ccc(C)cc1C,46% (active)
3,COc1ccc(NC(=O)Cn2nnc(C(=O)Nc3ccc(F)c(Cl)c3)c2N)cc1OC,37% (active)
4,COC(=O)c1c(N)n(-c2ccc(OC)c(OC)c2)c2nc3ccccc3nc12,94% (inactive)
5,CCn1cc(S(=O)(=O)c2cccc(C)c2)c(=O)c2cc(F)c(N3CCN(c4ccccc4)CC3)cc21,84% (inactive)
6,CC(C)(C)c1ccc(S(=O)(=O)N2CCC(c3ccncc3)CC2)cc1,109% (inactive)
7,CCCCOC(=O)OC1CCS(=O)(=O)C1 (stereo not drawn),66% (inactive)
8,CCc1nc2ccccc2n1CC(C)C(=O)O (stereo not drawn),96% (inactive)
9,COc1cc(NS(=O)(=O)c2ccc(-c3cc(C)no3)cc2)cc(OC)c1,99% (inactive)
10,COc1ccc(NS(=O)(=O)c2ccc(N3CCCCS3(=O)=O)cc2)cc1Cl,71% (inactive)
11,CSc1ccc(CCNC(=O)C2CCN(c3ncnc4c3nc3n4CCCCC3)CC2)cc1,79% (inactive)
12,CCOc1ccc(C(=O)O)o1,94% (inactive)
13,COc1ccc(-n2c(/C=C/c3cc(OC)c(OC)cc3OC)nc3cc4ccccc4cc3c2=O)cc1Cl,115% (inactive)
14,Cc1ccc(C)c(CNC(=O)c2ccc3c(c2)nc2n3CCOC2)c1,67% (inactive)
15,Cn1cnc(S(=O)(=O)N2CCCC(C(=O)NCc3ccccc3Cl)C2)c1 (stereo not drawn),99% (inactive)
16,Cc1ccc(NC(=O)c2sc3ncnc(N(C)C4CCCCC4)c3c2C)cc1,144% (inactive)
17,CCOc1ccc(C(=O)N2CCC(c3nc(-c4ccc(S(=O)(=O)N5CCCC5)cc4)no3)CC2)cc1,92% (inactive)
18,Cn1c(=O)c2c(-c3ccc(Cl)cc3)n(Cc3ccc(Cl)cc3)cc2n(C)c1=O,56% (inactive)
19,CCOc1ccc(NC(=O)CCNS(=O)(=O)c2cccc3nonc23)cc1,70% (inactive)
20,CC(=O)c1ccc(NC(=O)CSc2nc(C3CCCC3)nc3c2c(=O)n(C)c(=O)n3C)cc1,78% (inactive)

row,SMILES,survival
1,Cc1ccc(C(=O)Nc2cccc(-c3nc4cccnc4s3)c2C)cc1,111% (inactive)
2,Cc1ccccc1CNC(=O)CCCn1c(=O)c2cccn2c2cccnc21,114% (inactive)
3,COc1ccc(-c2nc3n(n2)C(c2cccc(C)c2)C(C(N)=O)=C(C)N3)cc1OC (stereo not drawn),93% (inactive)
4,Cn1c(=O)n(C)c2cc(NS(=O)(=O)c3ccc(Br)cc3)c(NCc3ccccc3)cc21,57% (inactive)
5,COc1ccc(OCc2ccc(-c3nc(C#N)c(N4CCN(c5cccc(Cl)c5)CC4)o3)o2)cc1,75% (inactive)
6,Cc1ccc(NC(=O)CN2C(=O)c3ccccc3Sc3ccc(C(=O)N4CCOCC4)cc32)c(Cl)c1,-5% (active)
7,COC(=O)Nc1ccc(S(=O)(=O)N2CCCCC2)cc1,107% (inactive)
8,O=C(O)c1c2c(nc3ccc(F)cc13)CCCC2,89% (inactive)
9,CCOc1ccccc1-c1nnc(SCc2ccc(Cl)cc2)o1,-1% (active)
10,COc1ccc(OC)c(Nc2ncc3c(n2)CCN(Cc2cc(OC)c(OC)c(OC)c2)C3)c1,81% (inactive)
11,COc1ccc2[nH]c(=O)c(CN(Cc3cccs3)S(=O)(=O)c3cccc4nsnc34)cc2c1,113% (inactive)
12,COc1ccc(CC(=O)Nc2nc3c(s2)CC(C(C)(C)C)CC3)cc1 (stereo not drawn),29% (active)
13,COc1ccc(Cl)cc1NC(=O)c1sc2nc(-c3ccc(OC)c(OC)c3)ccc2c1N,124% (inactive)
14,O=C(CCc1nc(-c2ccccc2F)no1)Nc1cccc(C(F)(F)F)c1,81% (inactive)
15,Cc1ccc(CNc2ncnc3c2nnn3C)cc1,58% (inactive)
16,Cc1cccc2cc(CN(Cc3ccco3)C(=O)c3ccccc3)c(=O)[nH]c12,95% (inactive)
17,N#Cc1ccccc1NC(=O)C(=O)NCC(c1cccnc1)N1CCc2ccccc21 (stereo not drawn),53% (inactive)
18,Cc1ccccc1-c1nnc(CN2CCN(c3cc(Cl)ccc3C)CC2)o1,74% (inactive)
